Here are results for 40 molecules from PubChem BioAssay (NCI).

Structures are written as SMILES. This is part of a sample that, as a whole, favours compounds with a hit. Of some 83,000 tested, about 20% had one in any assay.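 The endpoint reported here, percent growth, reads 100 for growth as untreated, 0 for no net growth and -100 for all cells dead.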 Unmarked numbers belong to inactive results. Calls of active or inactive are those of the source.

This assay deals with NCI/ADR-RES ovarian. Description: NCI-60 one-dose screen, 48 h (100 = growth as untreated, 0 = no growth, -100 = all killed). The conditions noted are these: 10 µM unless noted. The procedure: Growth inhibition of the NCI/ADR-RES human […] tumor cell line is measured as a screen for anti-cancer activity. Cells are grown in 96 well plates and exposed to the test compound for 48 hours. Compounds are tested at a single concentration, which is 10^-5 M for most compounds. The reported endpoint is percent growth (GI% or GIPRCNT), where numbers from 0 - 100% represent growth inhibition, and numbers from -100% - 0 represent cell death. For example, a value of 40 represents 60% growth inhibition. A value of 0 means no net growth occurred over the course of the experiment. A value of -40 indicates 40% of cells at the beginning of the experiment died by the end of the experiment. A value of -100 means all cells are dead at the end of the experiment.
NCI-60 Human Tumor Cell Lines Screen was performed using the standard one-dose NCI protocol, which is described in more detail at https://dtp.cancer.gov/discovery_development/nci-60/default.htm.
Compounds with GIPRCNT values below 10 were considered active. Activity score was based on GIPRCNT using the following formula: […]
Score is 0 for GIPRCNT values of 100 or above, 50 for GIPRCNT values of 0, and 100 for GIPRCNT values of -100.
Consider `O=c1c2cc(F)ccc2sc2c(NCCCNCCO)nc3ccccc3c12`, for which the growth is 32.4%. With `Nc1nn(C(=O)Nc2ccc(Cc3ccccc3)cc2)c2ccc(Cl)cc12`, the growth is 67%. Under `CSc1ccc2c(c1)c(CCN)c(C)n2Cc1ccc(Cl)c(Cl)c1` stands -87.8% (active). `CN1C(=C2C(=O)OC(C)(C)OC2=O)CCC1C(=O)NCc1ccc(Cl)cc1Cl` (stereo not given): the growth was 101%. `CCCCn1c(-c2ccc(-c3nc(-c4ccc(Cl)cc4)no3)cc2)nc(-c2ccccc2)c1-c1ccccc1`: the growth was 82.5%. With `CCCCn1c(=O)c(-c2cc(-c3ccc(Cl)cc3)nc(-c3ccc(Cl)cc3)c2)cc2ccc(Cl)cc21`, the growth was 95.9%. With `CCCCn1c(=O)c(-c2cc(-c3ccc(Cl)cc3)nc(-c3ccc(Cl)cc3)c2)cc2cc(C)ccc21`, the growth was 104%. Take `Cc1ccc2nc(NC(=O)CSc3nc(Cl)c(C#N)c(-c4ccccc4)n3)sc2c1`: the growth is 102%. For `Clc1ccc(C(/C=C/c2sc(Cl)nc2Cl)=N/Nc2cc(Cl)cc(Cl)c2)cc1`, the growth was 104%. As for `O=C(COc1ccc(/C=C2\Cc3ccc(Cl)cc3C2=O)cc1)Nc1nc2ccccc2s1`, the growth is 99.2%. Under `COc1ccc2c(c1)c(-c1nn3cc(-c4cccs4)nc3s1)cn2C` stands 80.3%. For `Cc1cccc2c1S/C(=C/c1ccc([N+](=O)[O-])cc1)C2=O`, the growth was 110%. In the case of `O=C(N/N=C/[C@H](O)[C@@H](O)[C@@H](O)[C@H](O)CO)c1ccc(NC(=O)c2cccnc2)cc1`, the growth was 106%.

As for `CCOC(=O)c1[nH]c(C)c(C(=O)OCc2ccccc2C#N)c1C`, the growth is 14.9%. `C[C@H]1[C@H]2[C@H]3CC[C@@H]4[C@@]5(C)CC[C@H](O)C(C)(C)[C@@H]5CC[C@@]4(C)[C@]3(C)CC[C@]23CO[C@]1(C)[C@@H](C(=O)/C=C\c1cccnc1)C3`: the growth is 78.9%. In the case of `COc1cc(C(=O)/C=C/c2sc(Cl)nc2Cl)cc(OC)c1OC`, the growth was 76.3%. As to `C#Cc1cccc(NC(=O)c2ccc(NC(=O)C=C)cc2)c1`, the growth was 73.9% [8.25 µM]. As to `CCc1nnc(NC(=O)c2nnn(-c3ccccc3)c2-c2ccco2)s1`, the growth is 100%. Under `Cc1ccc(S(=O)(=O)N/N=C/C2(c3ccccc3)CC2)cc1` stands 107%; under `COc1ccc(-c2nc3sc(-c4ccc(Cl)cc4)cn3n2)cc1`, 45.6%; under `O=[N+]([O-])c1ccc(Cl)c(-c2cc(CCCCO)on2)c1`, 101%. In the case of `Cc1ccc(-c2nn(C)c(=O)c3noc(-c4ccc(C)cc4)c23)cc1` it was 30.4%; in that of `Clc1ccc2c(c1)N(CCCN1CCCC1)c1ccccc1S2`, 35.8%; in that of `c1ccc(-c2nc3nonc3nc2-c2ccccc2)cc1`, 74.4%. For the molecule `CCCCOc1ccc(/C=N/NC(N)=S)cc1`, the growth is 85.5%.

Turning to `CCc1cccc2c1S/C(=C/c1ccc(OC)cc1)C2=O`, the growth is 30.2%. On to `CCc1ccccc1-n1c(N)c(C#N)c(-c2ccc(Cl)cc2)c(C#N)c1=O`, for which the growth was 102%.

For the molecule `O=C1/C(=C/c2ccc(F)cc2)Sc2c(Br)cccc21`, the growth was 71.9%. In the case of `COc1cc(CCCO)c(OC)c(OC)c1OC` it was 104%; in that of `CC(=O)OC[C@H]1OC(Sc2sc(C(=O)c3ccc(Br)cc3)c(N)c2-c2nc3ccccc3s2)[C@H](OC(C)=O)[C@@H](OC(C)=O)[C@H]1OC(C)=O` (stereo not given in full), 88.4%. Under `CC1Cc2c(ncn3c(-c4ccc(F)cc4)nnc23)N(C)c2ccccc21` (stereo not given) stands 41%; under `CCCSc1nc2ccc(C)cc2cc1/C=[N+](\[O-])c1ccccc1`, 7.89% (active).

`Cc1cc(=O)oc2cc(OC(=O)N3CCN(C)CC3)ccc12`: the growth was 104%. In the case of `Cc1ccc(C(=O)N/N=C/c2cccc([N+](=O)[O-])c2)cn1` it was 104%.

Turning to `CCCCCCCCCCCCCCCCCCOc1ccc(CC(=O)OCC[N+](C)(C)C)cc1`, the growth is 99.3%.

`Cc1ccc2c(n1)C(=O)C(Cl)=C(Nc1ccccc1C(C)C)C2=O`: the growth is 85.8%. Regarding `O=c1c2cc(F)ccc2sc2c(N3CCCCC3)nc3ccccc3c12`, the growth is 101%. In the case of `O=C(O)C(c1ccccc1)N1C(=O)CSC1=S` (stereo not given) it was 106%; in that of `C[C@H](C(=O)Nc1ccc(S(N)(=O)=O)cc1)S(=O)(=O)c1ccccc1`, 99.3%. In the case of `COc1ccc(/C=C2\Oc3cc(OCCN4CCC(Cc5ccccc5)CC4)ccc3C2=O)cc1OC`, the growth was 70.9%.
